Assay results: PubChem BioAssay (Tox21)
Records with an inconclusive call do not appear. A call without a number means that no potency is given here. Activity calls are given as the source filed them. Calls come from the whole dose curve; as a rule, active = well fitted cell-killing curve with a large enough effect in the repeat runs; inconclusive = weak or mixed curves; inactive = flat fitted curve, though single readings scatter.

Assay: qHTS RealTime-Glo MT Cell Viability Assay in HepG2 cells - 16 hour (AID 1224885); note: nearly all actives have a fitted effect of over 50% in size
Settings: RealTime-Glo luminescence; series mostly up to 76.8 µM
Text: U.S. Tox21 Program National Center for Advancing Translational Sciences [NCATS] NIH Chemical Genomics Center [NCGC] U.S. Environmental Protection Agency [EPA] National Institutes of Environmental Health Sciences [NIEHS] National Toxicology Program [NTP] U.S. Food and Drug Administration [FDA] Tox21 Assay Overview: Measure of cell viability is critical in the cell-base assay. Analysis of cell viability is necessary for the characterization of cell responses to cytotoxic drugs and environmental stress. A RealTime-Glo MT Cell Viability Assay to monitor cell viability in real time of continues cell culture during 40 hours of compound treatment was used to screen Tox21 10K library compounds in HepG2 cells. The RealTime-Glo MT Cell Viability Assay is a nonlytic, homogeneous, bioluminescent method to measure cell viability in real time using a simple, plate-based method. The assay involves adding NanoLuc luciferase and a cell-permeant prosubstrate to cells in culture. Viable cells reduce the proprietary prosubstrate to generate a substrate for NanoLuc luciferase. This substrate diffuses from cells into the surrounding culture medium, where it is rapidly used by the NanoLuc Enzyme to produce a luminescent signal. The signal correlates with the number of viable cells, making the assay well suited for cytotoxicity studies.
Tox21 Assay Protocol Summary: The mixture of HepG2 cell suspension and reagents were dispensed at 600cells/6 ul/well in 1536-well tissue culture treated black solid bottom plates using a Multidrop dispenser. After the assay plates were incubated at a 37 C/5% CO2 incubator for 5 hours, 23 nL of compounds dissolved in DMSO, positive and negative controls was transferred to the assay plate by a pintool work station. The plates were incubated at 37 C for 40 hours. The luminescence intensity were measured at 0h, 8h, 16h, 24h, 32h and 40h time points using ViewLux plate reader during compound treatment.
Potency is the fitted concentration of half-maximal effect.

SMILES	Potency	activity change, negative = cytotoxic
CCOC(=O)/C=C(C)/C=C/C=C(C)/C=C/c1c(C)cc(OC)c(C)c1C	inactive	–
O=C(c1ccc(O)cc1O)c1ccc(O)cc1O	inactive	–
S=c1[nH]c2ccccc2s1	inactive	–
CCCCCCCCCCCCc1ccc(O)cc1	43.6 µM (active)	–
CCC(Cl)C(Cl)C(Cl)CC(Cl)C(Cl)C(C)Cl (stereo not given)	inactive	–
O=S1(=O)CC(Cl)(Cl)C(Cl)(Cl)C1	6.92 µM (active)	–
COc1cc(/C=C/C(=O)O[C@H]2CC[C@]34C[C@]35CC[C@]3(C)[C@@H]([C@H](C)CCC=C(C)C)CC[C@@]3(C)[C@@H]5CC[C@H]4C2(C)C)ccc1O	inactive	–
CCN(C(=O)N(CC)c1ccccc1)c1ccccc1	inactive	–
Cc1c(C)c2c(c(C)c1OC(=O)CCC(=O)O)CC[C@@](C)(CCC[C@H](C)CCC[C@H](C)CCCC(C)C)O2	inactive	–
O=c1cc(-c2ccc(O)cc2)oc2cc(O)cc(O)c12	inactive	–
CCCC(C)c1ccccc1O (stereo not given)	inactive	–
CCCCCCCCCCCCCCCC(=O)OC[C@H](O)[C@H]1OC(=O)C(O)=C1O	inactive	–
CO[Si](CCCNc1ccccc1)(OC)OC	inactive	–
CC(NN)c1ccccc1 (stereo not given)	–	0.634% [at 15.8 µM] (inactive)
CC(C)OC(=O)c1cc2c(OCC(O)CNC(C)(C)C)cccc2[nH]1 (stereo not given)	inactive	–
CCc1oc2ccccc2c1C(=O)c1cc(Br)c(O)c(Br)c1	inactive	–
Oc1cccc2cc3cccc(O)c3c(O)c12	inactive	–
O=C1C=CC(=O)N1	25.2 µM (active)	–
CC(=O)OCC(C)OC(C)=O (stereo not given)	inactive	–
CCCCN(CCCC)c1ccc(C(=O)c2ccccc2C(=O)O)c(O)c1	inactive	–

SMILES	Potency	activity change, negative = cytotoxic
CC/C(=C(\c1ccc(O)cc1)c1ccc(OCCN(C)C)cc1)c1ccccc1	61.8 µM (active)	–
O=C(OCC(COC(=O)c1ccccc1)(COC(=O)c1ccccc1)COC(=O)c1ccccc1)c1ccccc1	inactive	–
O=C1c2ccccc2Cc2ccccc21	inactive	–
CC(=O)SC[C@@H](Cc1ccccc1)C(=O)NCC(=O)OCc1ccccc1	inactive	–
CC(C)n1nc(-c2cc3cc(O)ccc3[nH]2)c2c(N)ncnc21	inactive	–
C1CCCC1	inactive	–
CCCCCCCCCCC=O	inactive	–
Cc1nc(-c2ccc3c(c2)CCN(CCC2CCC(NC(=O)/C=C/c4ccc(F)cc4)CC2)CC3)no1 (stereo not given)	inactive	–
Cc1c(C)c2c(c(C)c1O)CCC(C)(COc1ccc(CC3SC(=O)NC3=O)cc1)O2 (stereo not given)	inactive	–
CC(C)C(C)(C)C(C)(C)C(C)(C)S	inactive	–
CC1=C(/C=C/C(C)=C/C=C/C(C)=C/C=O)C(C)(C)CCC1	48.7 µM (active)	–
O=C(OCC1CO1)C1CCCCC1C(=O)OCC1CO1 (stereo not given)	inactive	–
Cc1cc(O)c(C(C)(C)C)cc1Sc1cc(C(C)(C)C)c(O)cc1C	48.9 µM (active)	–
COc1cccc(N)c1	inactive	–
CCc1cc(Cc2cc(CC)c(N)c(CC)c2)cc(CC)c1N	inactive	–
C=C(C)C(=O)OCC(O)COc1ccc(C(C)(C)c2ccc(OCC(O)COC(=O)C(=C)C)cc2)cc1 (stereo not given)	19.5 µM (active)	–
CNCc1cc(F)ccc1Oc1ccc(Cl)c(Cl)c1	49 µM (active)	–
CCCCCCCC[N+](CCCCCCCC)(CCCCCCCC)CCCCCCCC	24.5 µM (active)	–
CC(C)CCCCCCCCCCCCCCC(=O)O	inactive	–
CCCCCCCC[P+](CCCCCCCC)(CCCCCCCC)CCCCCCCC	17.3 µM (active)	–
